Consider seven compounds from PubChem BioAssay AID1508601 (ICCB-Longwood Screening Facility, Harvard Medical School, 2020).

The nature of assay [1]: p53 stabilisation in HPV-positive human cells, imaging, p53-positive nuclei imaging, 24 h, 48 h (AID 1508601). Conditions: 24/48 h.
The target of assay [2] is Cellular tumor antigen p53 (Homo sapiens) (UniProt P04637). The assay is described as above. Conditions: 24/48 h, stronger effect = higher value.
Where [3] appears, read: measured here: cell number at 24 h, Library stock concentration: 46 uM.
Where [4] appears, read: measured here: cell number at 24 h, Library stock concentration: 278 uM.
[5] abbreviates: measured here: cell number at 24 h, Library stock concentration: 1.67 mM.
[6] abbreviates: measured here: cell number at 24 h, Library stock concentration: 3.33 mM.
[7] abbreviates: measured here: cell number at 24 h, Library stock concentration: 10 mM.
Setting [8] is: measured here: cell number at 48 h, Library stock concentration: 46 uM.
[9] abbreviates: measured here: cell number at 48 h, Library stock concentration: 278 uM.
Where [10] appears, read: measured here: cell number at 48 h, Library stock concentration: 1.67 mM.
The mark [11] stands for this setting: measured here: cell number at 48 h, Library stock concentration: 3.33 mM.
Where [12] appears, read: measured here: cell number at 48 h, Library stock concentration: 10 mM.
Setting [13] is: Library stock concentration: 46 uM.
[14] abbreviates: Library stock concentration: 278 uM.
Setting [15] is: Library stock concentration: 1.67 mM.
Where [16] appears, read: Library stock concentration: 3.33 mM.
[17] abbreviates: Library stock concentration: 10 mM.
The mark [18] stands for this setting: measured here: p53 positive nuclei at 24 h, Library stock concentration: 46 uM.
The mark [19] stands for this setting: measured here: p53 positive nuclei at 24 h, Library stock concentration: 278 uM.
[20] abbreviates: measured here: p53 positive nuclei at 24 h, Library stock concentration: 1.67 mM.
Setting [21] is: measured here: p53 positive nuclei at 24 h, Library stock concentration: 3.33 mM.
Setting [22] is: measured here: p53 positive nuclei at 24 h, Library stock concentration: 10 mM.
Where [23] appears, read: measured here: cell number at 24 h, Library stock concentration: 80 uM.
[24] abbreviates: measured here: cell number at 24 h, Library stock concentration: 400 uM.
The mark [25] stands for this setting: measured here: cell number at 24 h, Library stock concentration: 2 mM.
Setting [26] is: measured here: cell number at 48 h, Library stock concentration: 80 uM.
The mark [27] stands for this setting: measured here: cell number at 48 h, Library stock concentration: 400 uM.
Setting [28] is: measured here: cell number at 48 h, Library stock concentration: 2 mM.
Setting [29] is: Library stock concentration: 80 uM.
Setting [30] is: Library stock concentration: 400 uM.
The mark [31] stands for this setting: Library stock concentration: 2 mM.
Setting [32] is: measured here: p53 positive nuclei at 24 h, Library stock concentration: 80 uM.
Where [33] appears, read: measured here: p53 positive nuclei at 24 h, Library stock concentration: 400 uM.
The mark [34] stands for this setting: measured here: p53 positive nuclei at 24 h, Library stock concentration: 2 mM.

“And” between values parts separate entries of the source, which are not always exact repeats. Identical values can stand only once. Hit rate of the full screen: of about 5,700 compounds, about 85 (1%) were called active. No stated cut-off is given here; in the data, active means p53-positive nuclei above about 36% (passing the limit was not always enough); inactive means the rest. What follows is part of a selection rich in actives, with near analogues and random picks from the rest.

Chain of Cellular tumor antigen p53 (Homo sapiens) (P04637 whole entry, looked up): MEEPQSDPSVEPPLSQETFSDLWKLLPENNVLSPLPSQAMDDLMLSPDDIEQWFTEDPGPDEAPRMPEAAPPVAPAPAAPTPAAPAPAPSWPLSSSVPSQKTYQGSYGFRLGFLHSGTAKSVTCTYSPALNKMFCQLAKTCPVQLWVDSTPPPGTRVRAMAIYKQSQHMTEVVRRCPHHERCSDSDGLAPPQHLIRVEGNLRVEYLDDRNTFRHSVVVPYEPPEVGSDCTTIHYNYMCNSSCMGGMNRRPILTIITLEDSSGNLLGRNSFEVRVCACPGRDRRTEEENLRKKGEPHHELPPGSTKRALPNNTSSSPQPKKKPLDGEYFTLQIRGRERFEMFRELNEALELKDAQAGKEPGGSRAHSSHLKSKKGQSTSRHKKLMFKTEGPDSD

Regarding `Cc1cc(OCc2nnc(SC3CCCC3)n2-c2cccnc2)ccc1-c1ccc(S(C)(=O)=O)cc1`, the nuclei count, normalised stood at 107% in assay [1] (setting [3]); 112% in assay [1] (setting [4]); 74.2% in assay [1] (setting [5]); 78.3% in assay [1] (setting [6]); 53.9% in assay [1] (setting [7]); 114% in assay [1] (setting [8]). Besides, the nuclei count, normalised in assay [1] (setting [9]) stood at 110%; in assay [1] (setting [10]), 69.2%; in assay [1] (setting [11]), 66.8%; in assay [1] (setting [12]) it was 36.2%. The p53-positive nuclei, normalised in assay [2] (setting [13]) was -0.268% (inactive); in assay [2] (setting [14]), -0.012% (inactive); in assay [2] (setting [15]), 2.41% (inactive); in assay [2] (setting [16]), 3.08% (inactive); in assay [2] (setting [17]), 57.1% (active); in assay [2] (setting [18]) it was -0.152%. Further, the p53-positive nuclei, normalised was -0.153% in assay [2] (setting [19]), 1.05% in assay [2] (setting [20]), 0.345% in assay [2] (setting [21]) and 46.4% in assay [2] (setting [22]).

As for `CC(NC(=O)c1cc(Cl)ccc1Oc1ccc(F)cc1)c1ccc(C(=O)O)cc1` (stereo unspecified), the nuclei count, normalised was 115% in assay [1] (setting [23]); 119% in assay [1] (setting [24]); 117% in assay [1] (setting [25]); 107% in assay [1] (setting [7]); 117% in assay [1] (setting [26]); 115% in assay [1] (setting [27]). In addition, the nuclei count, normalised in assay [1] (setting [28]) turned out to be 114%; in assay [1] (setting [12]), 108%. Also, the p53-positive nuclei, normalised in assay [2] (setting [29]) was 0.0152% (inactive); in assay [2] (setting [30]), -0.136% (inactive); in assay [2] (setting [31]) it was -0.0948% (inactive); in assay [2] (setting [17]), -0.00827% (inactive); in assay [2] (setting [32]), -0.00172%; in assay [2] (setting [33]), -0.0227%. In addition, the p53-positive nuclei, normalised in assay [2] (setting [34]) was -0.0802%; in assay [2] (setting [22]), -0.136%.

On to `O=C1OC[C@@H](Cc2cccc(O)c2)[C@@H]1Cc1cccc(O)c1`, for which the nuclei count, normalised in assay [1] (measured here: cell number at 24 h, concentration not given here) came to 111%; in assay [1] (measured here: cell number at 48 h, concentration not given here), 114%. Also, the p53-positive nuclei, normalised in assay [2] (concentration not given here) was -0.147% (inactive); in assay [2] (measured here: p53 positive nuclei at 24 h, concentration not given here), -0.118%.

Turning to `COC1C[C@H]2CCC(C)[C@@](O)(O2)C(=O)C(=O)N2CCCC[C@H]2C(=O)OC(C(C)CC2CCC(OP(C)(C)=O)C(OC)C2)CC(=O)C(C)C=C(C)C(O)C(OC)C(=O)C(C)CC(C)C=CC=CC=C1C` (stereo partly specified), the nuclei count, normalised in assay [1] (setting [6]) is 108%; in assay [1] (setting [11]), 105%. Also, the p53-positive nuclei, normalised in assay [2] (setting [16]) is -0.656% (inactive); in assay [2] (setting [21]), -0.202%.

As to `CS(=O)(=O)N1CCN(Cc2cc3nc(-c4cccc5[nH]ncc45)nc(N4CCOCC4)c3s2)CC1`, the nuclei count, normalised turned out to be 89.1% in assay [1] (setting [3]); 105% in assay [1] (setting [23]); 97% in assay [1] (setting [4]); 93.5% in assay [1] (setting [24]); 84.9% in assay [1] (setting [5]); 94% in assay [1] (setting [25]). Besides, the nuclei count, normalised in assay [1] (setting [6]) was 97.5%; in assay [1] (setting [7]) it was 66.1% and 64.1%; in assay [1] (setting [8]) it was 97%; in assay [1] (setting [26]), 109%; in assay [1] (setting [9]) it was 100%; in assay [1] (setting [27]), 93.5%. The nuclei count, normalised in assay [1] (setting [10]) is 87.3%; in assay [1] (setting [28]), 89.3%; in assay [1] (setting [11]), 101%; in assay [1] (setting [12]) it was 56.3% and 65.9%. The p53-positive nuclei, normalised in assay [2] (setting [13]) was -0.00738% (inactive); in assay [2] (setting [29]), -0.168% (inactive); in assay [2] (setting [14]), -0.0603% (inactive); in assay [2] (setting [30]), -0.297% (inactive); in assay [2] (setting [15]), -0.0683% (inactive); in assay [2] (setting [31]) it was -0.297% (inactive). Moreover, the p53-positive nuclei, normalised in assay [2] (setting [16]) was -0.619% (inactive); in assay [2] (setting [17]), -0.184% (inactive) and -0.277% (inactive); in assay [2] (setting [18]), -0.0723%; in assay [2] (setting [32]), 0.26%; in assay [2] (setting [19]), -0.0265%; in assay [2] (setting [33]), -0.0433%. Moreover, the p53-positive nuclei, normalised in assay [2] (setting [20]) was -0.14%; in assay [2] (setting [34]), -0.0447%; in assay [2] (setting [21]), -0.329%; in assay [2] (setting [22]), -0.00819% and -0.118%.

As to `Cc1c(CN2CCN(C(=O)C(C)O)CC2)sc2c(N3CCOCC3)nc(-c3cnc(N)nc3)nc12` (stereo unspecified), the nuclei count, normalised in assay [1] (setting [23]) was determined as 107%; in assay [1] (setting [24]) it was 110%; in assay [1] (setting [25]), 89.3%; in assay [1] (setting [6]) it was 82.6%; in assay [1] (setting [7]) it was 84.4%; in assay [1] (setting [26]) it was 113%. Further, the nuclei count, normalised was 112% in assay [1] (setting [27]), 89% in assay [1] (setting [28]), 84% in assay [1] (setting [11]) and 88.2% in assay [1] (setting [12]). The p53-positive nuclei, normalised in assay [2] (setting [29]) was 0.00265% (inactive); in assay [2] (setting [30]) it was -0.106% (inactive); in assay [2] (setting [31]), -0.151% (inactive); in assay [2] (setting [16]), -0.349% (inactive); in assay [2] (setting [17]), -0.157% (inactive); in assay [2] (setting [32]), 0.036%. Moreover, the p53-positive nuclei, normalised in assay [2] (setting [33]) was -0.106%; in assay [2] (setting [34]), -0.151%; in assay [2] (setting [21]) it was -0.356%; in assay [2] (setting [22]), -0.0302%.

`COc1ccc(-c2nc(N3CCOCC3)c3sc(CN(C)c4ncc(C(=O)NO)cn4)cc3n2)cn1`: the nuclei count, normalised in assay [1] (setting [23]) worked out at 47.5%; in assay [1] (setting [24]), 43.3%; in assay [1] (setting [25]), 39.6%; in assay [1] (setting [6]) it was 33.2%; in assay [1] (setting [7]), 31.5%; in assay [1] (setting [26]), 22.9%. The nuclei count, normalised stood at 21.1% in assay [1] (setting [27]), 24.2% in assay [1] (setting [28]), 21.9% in assay [1] (setting [11]) and 19% in assay [1] (setting [12]). Also, the p53-positive nuclei, normalised was 96.8% (active) in assay [2] (setting [29]); 94.6% (active) in assay [2] (setting [30]); 98.6% (active) in assay [2] (setting [31]); 65.1% (active) in assay [2] (setting [16]); 81.6% (active) in assay [2] (setting [17]); 77.1% in assay [2] (setting [32]). Also, the p53-positive nuclei, normalised came out at 75.3% in assay [2] (setting [33]), 81.2% in assay [2] (setting [34]), 43.2% in assay [2] (setting [21]) and 59% in assay [2] (setting [22]).
